# Measured values: PubChem BioAssay
# Activity calls are given as the source filed them.
# Columns and labels:
# [1] = optical density shifts of acrAB sulA E. coli – strain DRC41, OD650, 48 h, E. coli filamentation inducer project, primary screen (AID 1152); conditions: higher = more signal, called active from +8 up or from −8 down;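 note: E. coli MC1000 strain DRC41 lacking acrAB efflux pump and sulA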
# [2] = probe aLefty1 binding on compound microarray – biochemical, small-molecule microarray, 635/667 nm fluorescence, primary screen (AID 1153); conditions: higher = more signal;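 note: score merges spot fluorescence with signal-to-noise ratio from the scanned slide images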
# [3] = plasmodial surface anion channel blockers, osmotic lysis – cell-based, P. falciparum Indochina, OD700, 1 h, primary screen (AID 1154); conditions: P. falciparum Indochina infected RBC osmotic lysis, higher = more signal, called active from +8 up or from −8 down
# [4] = plasmodial surface anion channel blockers, osmotic lysis – cell-based, P. falciparum Indochina, OD700, 2 h, primary screen (AID 1155);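 note: lysis reports solute entry through the parasite surface anion channel PSAC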; conditions: P. falciparum Indochina infected erythrocytes, higher = more signal, called active from +8 up or from −8 down
# [5] = changes in parasitized red cell lysis, either direction – P. falciparum Indochina, OD700, 3 h, PSAC antagonist project, primary screen (AID 1156); conditions: P. falciparum-infected erythrocytes, osmotic lysis, higher = more signal, called active from +8 up or from −8 down
# [6] = plasmodial surface anion channel blockers, osmotic lysis – cell-based, P. falciparum Indochina, OD700, 18 h, primary screen (AID 1157); conditions: P. falciparum Indochina infected erythrocytes, osmotic lysis OD700, 18 h; higher = more signal, called active from +8 up or from −8 down
# [7] = S6 kinase pathway phospho-S6 level changes – cell-based, A549, cytoblot, luminescence, serum-stimulated, primary screen (AID 1158); conditions: 5 h, higher = more signal;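 note: serum-stimulated A549 lung adenocarcinoma cells; signal is phosphorylated S6 detected by cytoblot immunostaining with HRP secondary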
# [8] = target: NADPH oxidase 2 (Homo sapiens) (UniProt P04839); assay: compounds shifting NOX2 Amplex Red fluorescence – cell-based, HEK293-NOX2, PMA-stimulated, NOX inhibitor project, primary screen (AID 1159); conditions: 45 min, higher = more signal, called active from +8 up or from −8 down; note: test concentration not given here
# NADPH oxidase 2 (Homo sapiens), sequence (P04839 whole entry, looked up): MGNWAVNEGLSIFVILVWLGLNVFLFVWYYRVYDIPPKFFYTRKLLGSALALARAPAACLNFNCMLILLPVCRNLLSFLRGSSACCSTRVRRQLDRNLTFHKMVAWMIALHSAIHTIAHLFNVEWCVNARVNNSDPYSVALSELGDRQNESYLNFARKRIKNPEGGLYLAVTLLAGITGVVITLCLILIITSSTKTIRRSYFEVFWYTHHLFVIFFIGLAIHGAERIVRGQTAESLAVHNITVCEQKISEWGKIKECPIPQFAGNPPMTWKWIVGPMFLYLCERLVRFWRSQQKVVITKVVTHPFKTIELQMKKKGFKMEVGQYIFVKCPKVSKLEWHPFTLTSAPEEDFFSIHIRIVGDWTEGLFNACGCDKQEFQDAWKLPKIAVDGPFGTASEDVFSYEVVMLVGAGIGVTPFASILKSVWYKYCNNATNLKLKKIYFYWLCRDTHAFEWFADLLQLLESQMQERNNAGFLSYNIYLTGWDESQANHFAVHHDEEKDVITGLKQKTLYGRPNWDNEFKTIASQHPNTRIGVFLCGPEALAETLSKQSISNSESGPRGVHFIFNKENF
# [9] = target: NADPH oxidase 4 (Homo sapiens) (UniProt Q9NPH5); assay: compounds shifting NOX4 Amplex Red fluorescence – cell-based, HEK293-NOX4, tetracycline-induced, NOX inhibitor project, primary screen (AID 1160); conditions: HEK293-NOX4, Amplex Red H2O2 fluorescence, 45 min; higher = more signal, called active from +8 up or from −8 down
# NADPH oxidase 4 (Homo sapiens), sequence (Q9NPH5 whole entry, looked up): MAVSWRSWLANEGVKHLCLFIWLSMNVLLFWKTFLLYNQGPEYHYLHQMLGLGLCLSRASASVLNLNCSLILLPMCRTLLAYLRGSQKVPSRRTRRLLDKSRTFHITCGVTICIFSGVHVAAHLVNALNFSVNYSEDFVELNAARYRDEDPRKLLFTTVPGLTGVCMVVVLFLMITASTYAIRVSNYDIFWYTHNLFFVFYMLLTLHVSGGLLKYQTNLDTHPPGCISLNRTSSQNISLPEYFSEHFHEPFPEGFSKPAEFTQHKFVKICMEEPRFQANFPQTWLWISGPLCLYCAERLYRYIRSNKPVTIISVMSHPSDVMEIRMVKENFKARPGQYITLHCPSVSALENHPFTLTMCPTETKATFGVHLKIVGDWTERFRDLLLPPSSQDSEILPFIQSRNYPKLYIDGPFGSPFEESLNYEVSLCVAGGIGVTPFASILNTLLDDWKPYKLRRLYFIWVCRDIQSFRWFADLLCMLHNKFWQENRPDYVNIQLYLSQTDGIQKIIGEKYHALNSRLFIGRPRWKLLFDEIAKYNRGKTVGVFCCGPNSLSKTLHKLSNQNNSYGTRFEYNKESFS
# [10] = target: NADPH oxidase 5 (Homo sapiens) (UniProt Q96PH1); assay: compounds shifting NOX5 Amplex Red fluorescence – cell-based, HEK293-NOX5, NOX inhibitor project, primary screen (AID 1161); conditions: HEK293-NOX5, ionomycin, 45 min, higher = more signal
# NADPH oxidase 5 (Homo sapiens), sequence (Q96PH1 whole entry, looked up): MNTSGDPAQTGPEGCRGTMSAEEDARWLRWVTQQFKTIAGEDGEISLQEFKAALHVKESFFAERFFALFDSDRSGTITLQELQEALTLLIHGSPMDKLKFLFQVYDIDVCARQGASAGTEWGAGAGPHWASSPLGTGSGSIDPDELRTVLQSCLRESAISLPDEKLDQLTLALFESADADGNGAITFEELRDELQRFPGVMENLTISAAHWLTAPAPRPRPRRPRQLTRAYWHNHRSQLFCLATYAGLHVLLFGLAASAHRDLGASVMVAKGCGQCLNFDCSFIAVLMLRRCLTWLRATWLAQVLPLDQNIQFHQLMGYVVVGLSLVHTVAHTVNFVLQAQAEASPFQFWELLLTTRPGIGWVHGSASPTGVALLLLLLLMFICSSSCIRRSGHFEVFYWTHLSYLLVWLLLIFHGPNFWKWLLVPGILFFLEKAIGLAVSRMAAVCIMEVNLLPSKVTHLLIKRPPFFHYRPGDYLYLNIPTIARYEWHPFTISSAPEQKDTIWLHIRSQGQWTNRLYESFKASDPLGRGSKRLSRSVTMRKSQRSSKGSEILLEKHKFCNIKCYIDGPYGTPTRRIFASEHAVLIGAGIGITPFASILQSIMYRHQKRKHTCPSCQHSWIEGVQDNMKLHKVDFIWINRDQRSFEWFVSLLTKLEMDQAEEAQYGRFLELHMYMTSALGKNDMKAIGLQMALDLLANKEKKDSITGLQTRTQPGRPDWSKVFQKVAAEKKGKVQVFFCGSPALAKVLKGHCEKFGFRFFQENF
# [11] = compound effects on lung adenocarcinoma cell viability – A549, calcein-AM fluorescence, 48 h, basal, profiling panel (AID 1162); conditions: higher = more signal; note: test concentration not given here
# [12] = compound effects on differentiated 3T3-L1 adipocyte viability – cell-based, 3T3-L1 adipocytes, calcein-AM fluorescence, 48 h, basal, profiling panel (AID 1163); conditions: 3T3-L1 adipocytes viability, higher = more signal; note: test concentration not given here
# [13] = compound effects on hepatocellular carcinoma cell viability – HepG2, calcein-AM fluorescence, 48 h, basal, profiling panel (AID 1164); conditions: higher = more signal; note: test concentration not given here
# [14] = compound effects on multiple myeloma cell viability – MM1S, calcein-AM fluorescence, 48 h, basal, profiling panel (AID 1165); conditions: higher = more signal; note: test concentration not given here
# [15] = calcein-AM signal in unstimulated myeloma cells – cell-based, calcein-AM fluorescence, 48 h, PK04 Diversity Set, profiling panel (AID 1166); conditions: RPMI8226 myeloma viability, higher = more signal;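 note: cells grown under basal conditions without added stimulus; test concentration not given here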
# [16] = JC-1 mitochondrial signal, unstimulated HepG2 cells – cell-based, JC-1 fluorescence, 24 h, 100 nL compound, profiling panel (AID 1167); conditions: HepG2 mitochondrial potential, higher = more signal; note: test concentration not given here
# [17] = JC-1 mitochondrial signal, unstimulated adipocytes – cell-based, JC-1 fluorescence, 3T3-L1 adipocytes, 24 h, 100 nL compound, profiling panel (AID 1168); conditions: JC-1 mitochondrial fluorescence, higher = more signal, called active from +8 up or from −8 down; note: test concentration not given here
# [18] = JC-1 mitochondrial signal, unstimulated myeloma cells – cell-based, JC-1 fluorescence, RPMI8226, 24 h, 100 nL compound, profiling panel (AID 1169); conditions: JC-1 mitochondrial potential fluorescence, higher = more signal; note: test concentration not given here
# [19] = JC-1 mitochondrial signal, unstimulated MM1S myeloma – cell-based, JC-1 fluorescence, 24 h, 100 nL compound, profiling panel (AID 1170); conditions: MM1S mitochondrial potential, higher = more signal; note: test concentration not given here
# [20] = resazurin metabolic signal in A549 cells – cell-based, resazurin fluorescence, 24 h, PK04 Diversity Set, profiling panel (AID 1171); conditions: A549 viability, higher = more signal, called active from +8 up or from −8 down; note: test concentration not given here
Compound,z-score [1],composite z-score [2],z-score [3],z-score [4],z-score [5],z-score [6],z-score [7],z-score [8],z-score [9],z-score [10],z-score [11],z-score [12],z-score [13],z-score [14],z-score [15],z-score [16],z-score [17],z-score [18],z-score [19],z-score [20]
C=C[C@H](C)[C@H](OC(=O)Nc1ccc(OC)cc1)c1ccc(O)c2ccccc12,-0.222 (inactive),0.0313,1.71 (inactive),0.435 (inactive),-0.554 (inactive),-0.187 (inactive),0.486,-5.39 (inactive),-1.77 (inactive),-0.256,-0.697,0.256,-1.87,-2.98,-4.25,-3.3,-1 (inactive),-1.03,-2.07,-0.232 (inactive)
[N-]=[N+]=NCc1ccccc1[C@H]1OC(c2ccc(OCCCO)cc2)=N[C@@]1(Cc1ccccc1)C(=O)O,-1.02 (inactive),-0.166,17.6 (active),1.59 (inactive),-0.907 (inactive),0.246 (inactive),-0.239,0.861 (inactive),1.27 (inactive),1.65,1.17,-1.06,0.991,0.791,0.465,-0.0179,0.241 (inactive),-0.491,-0.804,0.932 (inactive)
CC1CC/C=C\[C@H]2OC34C=CCN(Cn5nnc6ccccc65)C(=O)[C@H]3N(CCCO)C(=O)[C@@H]4C2C(=O)O1 (stereo not given in full),1.29 (inactive),0.0445,0.935 (inactive),0.563 (inactive),-0.264 (inactive),0.554 (inactive),0.114,0.923 (inactive),-1.82 (inactive),1.4,-0.677,1.5,-0.501,0.159,-0.894,-0.0699,-0.382 (inactive),0.0216,0.638,0.356 (inactive)
O=C(NCC(F)(F)F)[C@@H]1c2ccccc2C(=O)N(Cc2ccccc2)[C@H]1c1ccc(CO)cc1,0.467 (inactive),-0.147,0.878 (inactive),-0.453 (inactive),0.239 (inactive),-0.406 (inactive),-0.325,-0.489 (inactive),0.597 (inactive),-0.601,1.73,0.402,1.34,0.356,-0.407,2.14,1.2 (inactive),0.0511,-0.657,0.176 (inactive)
COCCOC(=O)N1C(=O)[C@@]2(c3cc(C#CCC(C(=O)OC)C(=O)OC)ccc31)[C@H](c1ccc(OCCO)cc1)N1[C@H](c3ccccc3)[C@H](c3ccccc3)OC(=O)[C@H]1[C@@H]2C(=O)NC[C@H](O)c1ccccc1,0.588 (inactive),-0.0533,3.79 (inactive),1.54 (inactive),1.69 (inactive),1.17 (inactive),0.22,1.53 (inactive),1.26 (inactive),1.17,0.185,0.102,1.56,0.446,-2.01,0.177,1.39 (inactive),-0.749,-1.61,0.0076 (inactive)
O=C(NCC(O)CO)[C@@]1(Cc2ccccc2)N=C(c2ccc(OCCCO)cc2)O[C@H]1c1ccccc1 (stereo not given in full),0.931 (inactive),0.828,19.8 (active),3.69 (inactive),1.88 (inactive),1.28 (inactive),-0.142,-0.513 (inactive),1.63 (inactive),1.16,-0.125,1.2,-0.266,-1.93,-0.0748,0.4,0.366 (inactive),-0.392,-0.223,0.564 (inactive)
COc1cc(NN2C(C(O)c3ccccc3)C=CC3C(=O)N(c4ccccc4)C(=O)C32)cc(OC)c1OC (stereo not given),-0.26 (inactive),0.644,1.38 (inactive),0.0862 (inactive),0.86 (inactive),-0.325 (inactive),0.838,-3.61 (inactive),-4.63 (inactive),-7.16,-0.873,0.0146,0.253,0.673,0.0985,-0.602,-1.72 (inactive),0.179,-1.41,-0.381 (inactive)
CCOC(=O)C1=C[C@@H](C(C)(C)C)N(S(=O)(=O)c2ccc(C)cc2)[C@H]1c1ccc(Cl)c(Cl)c1,-1.27 (inactive),0.157,1.92 (inactive),1.15 (inactive),-0.335 (inactive),0.659 (inactive),-0.359,-0.739 (inactive),0.0493 (inactive),0.263,-0.292,-0.257,-1.36,-0.266,-0.986,4.44,-1.66 (inactive),-0.981,-1.33,-2.26 (inactive)
O=C1O[C@H](c2ccccc2)[C@H](c2ccccc2)N2[C@H]1[C@@H](C(=O)N1CCCCCCC1)[C@]1(C(=O)Nc3ccc(C#CC4=CCCCC4)cc31)[C@H]2c1ccc(O)cc1,-0.306 (inactive),3.07,0.123 (inactive),-0.131 (inactive),0.0311 (inactive),0.482 (inactive),-0.0408,0.855 (inactive),0.494 (inactive),0.322,-0.674,1.01,-0.0827,-0.181,-0.773,-1.28,0.634 (inactive),-0.179,-1.28,0.327 (inactive)
COc1ccc([Si](C)(C)[C@H]2[C@H](CC(=O)N3Cc4ccccc4C[C@H]3CO)O[C@@]3(C(=O)N(Cc4cccc(I)c4)c4ccccc43)[C@@H]2C)cc1,0.232 (inactive),0.0233,6.74 (inactive),1.38 (inactive),2.14 (inactive),1.19 (inactive),0.452,-1.36 (inactive),-0.348 (inactive),-2.55,-0.817,0.0894,-0.693,-2.42,-4.12,1.33,0.814 (inactive),-1.06,-0.605,-1.84 (inactive)
CC(C)NC(=O)[C@@H]1c2ccccc2C(=O)N(C2CCCCC2)[C@H]1c1ccc(CO)cc1,-0.359 (inactive),-0.101,-0.521 (inactive),0.169 (inactive),-0.113 (inactive),-0.136 (inactive),-0.061,0.664 (inactive),0.822 (inactive),0.802,0.699,-0.209,0.581,-0.594,-2.04,1.54,-0.656 (inactive),-0.811,0.103,1.08 (inactive)
CCCC[C@H]1C[C@@H]1[C@@H]1N(P(=O)(c2ccccc2)c2ccccc2)[C@](CO)(c2ccccc2)CC12CC2,-2.52 (inactive),0.394,4.95 (inactive),0.761 (inactive),2.01 (inactive),0.985 (inactive),0.353,-0.339 (inactive),1.08 (inactive),-2.29,-2.02,-0.0661,-1.96,-3.23,-4.69,-2.28,-0.732 (inactive),-0.868,-2.86,0.936 (inactive)
CCOC(=O)C=Cc1cccc(OC)c1O,-0.572 (inactive),-0.184,21.2 (active),2.21 (inactive),0.957 (inactive),-1.28 (inactive),1.73,-5.37 (inactive),-5.92 (inactive),-6.34,-0.364,0.532,-0.834,0.408,-1.61,-0.94,0.151 (inactive),-0.149,-1.25,-0.787 (inactive)
O=C1C2C=CC(C(O)c3ccccn3)N(Nc3ccccc3F)C2C(=O)N1c1ccccc1 (stereo not given),-0.882 (inactive),-0.133,0.671 (inactive),0.571 (inactive),0.42 (inactive),1.19 (inactive),-0.725,-1.63 (inactive),-3.57 (inactive),-1.54,-0.922,-1.12,1.04,-0.211,-0.217,-0.793,0.608 (inactive),-0.196,-0.541,-0.52 (inactive)
C=CCC(OC(C)=O)[C@@H]1[C@@H](N(Cc2cc3ccccc3o2)C(=O)c2ccc(-c3ccccc3)cc2)c2cc(OCCCO)ccc2N1C(=O)Cc1ccc2ccccc2c1 (stereo not given in full),-0.0233 (inactive),-0.0984,0.574 (inactive),-0.344 (inactive),-0.145 (inactive),0.26 (inactive),0.233,0.972 (inactive),-0.906 (inactive),1.53,0.809,0.778,1.48,0.372,-0.0122,1.64,-0.211 (inactive),-0.0273,0.293,0.483 (inactive)
C[n+]1ccc2ccc(O)cc2c1,0.0539 (inactive),-0.109,0.907 (inactive),0.557 (inactive),1.95 (inactive),0.374 (inactive),0.387,-0.469 (inactive),-0.566 (inactive),0.0145,-0.274,0.509,-1.33,0.653,-1.91,-0.774,-0.917 (inactive),1.03,-0.723,-0.733 (inactive)
COCCOC(=O)N1C(=O)[C@@]2(c3cc(C#CCC(C(=O)OC)C(=O)OC)ccc31)[C@H](c1ccccc1OCCO)N1[C@H](c3ccccc3)[C@H](c3ccccc3)OC(=O)[C@H]1[C@@H]2C(=O)Nc1nc2ccccc2s1,4.44 (inactive),0.437,11.7 (active),1.48 (inactive),0.444 (inactive),-0.734 (inactive),3.72,1.18 (inactive),1.19 (inactive),-0.494,1.7,0.321,1.4,-0.569,-0.922,-2.31,0.844 (inactive),-0.76,-0.578,-0.0543 (inactive)
CCCC[C@@H]1C[C@H]1[C@@H](NC(=O)c1ccco1)c1ccccc1,-2.76 (inactive),-0.168,4.64 (inactive),1.16 (inactive),0.747 (inactive),0.545 (inactive),-0.446,-1.42 (inactive),-2.53 (inactive),0.195,-2.22,-0.252,-2.22,-3.27,-4.74,-3.6,-1.27 (inactive),-0.759,-2.24,2.55 (inactive)
